Laboratory results reported in PMC7862700, “An all-to-all approach to the identification of sequence-specific readers for epigenetic DNA modifications on cytosine”.

Assays:
Assay in all cases: DAPPL (digital affinity profiling via proximity ligation, sequencing); 10 mM Tris-HCl pH 7.5, 50 mM NaCl, 1 mM DTT, 4% glycerol, room temperature, 30 min; GST-TFs on glutathione beads, 16-mer random dsDNA library, 0.1% formaldehyde crosslink after washing; high values mean tight binding
Settings in all cases: protein: recombinant; tags: N-terminal GST; dsDNA, one strand shown
EHF = target: T1, EHF (Homo sapiens, UniProt Q9NZC4 1-300)
T1 sequence: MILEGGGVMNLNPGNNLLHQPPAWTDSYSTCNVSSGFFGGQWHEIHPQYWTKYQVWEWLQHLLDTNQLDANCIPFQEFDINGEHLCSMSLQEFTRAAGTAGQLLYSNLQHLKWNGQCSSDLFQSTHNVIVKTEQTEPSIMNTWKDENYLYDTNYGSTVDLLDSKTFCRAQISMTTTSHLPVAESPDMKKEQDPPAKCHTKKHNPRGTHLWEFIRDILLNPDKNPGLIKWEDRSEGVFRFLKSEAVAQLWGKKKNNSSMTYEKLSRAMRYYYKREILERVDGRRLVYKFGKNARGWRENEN
Method in brief: (§1)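 A tag-only sample was pooled with DNA-barcoded human transcription factors that had been expressed in yeast as GST fusions and captured on glutathione beads. The pools were incubated for 30 min at room temperature with 200 nmole of a random double-stranded 16-mer DNA library in Tris/NaCl/DTT/glycerol buffer, then washed, crosslinked with 0.1% formaldehyde, proximity-ligated (BsaI/T4 ligase, 1 h, 37 °C), PCR-amplified and sequenced on an Illumina NextSeq500. Binding signal is each hexamer's read frequency for a factor divided by its frequency for the tag-only sample.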

SPIC = target: T2, SPIC (Homo sapiens, UniProt Q8N5J4 1-248)
T2 sequence: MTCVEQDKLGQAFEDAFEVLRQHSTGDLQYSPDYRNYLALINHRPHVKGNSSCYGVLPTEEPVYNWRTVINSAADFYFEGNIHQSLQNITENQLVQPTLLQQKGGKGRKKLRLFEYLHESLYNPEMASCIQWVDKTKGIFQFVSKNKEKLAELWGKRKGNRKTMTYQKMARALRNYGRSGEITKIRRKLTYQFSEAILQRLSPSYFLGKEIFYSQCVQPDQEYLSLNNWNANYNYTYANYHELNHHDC
Method in brief: as §1

ELF3 = target: T3, ELF3 (Homo sapiens, UniProt P78545 1-371)
T3 sequence: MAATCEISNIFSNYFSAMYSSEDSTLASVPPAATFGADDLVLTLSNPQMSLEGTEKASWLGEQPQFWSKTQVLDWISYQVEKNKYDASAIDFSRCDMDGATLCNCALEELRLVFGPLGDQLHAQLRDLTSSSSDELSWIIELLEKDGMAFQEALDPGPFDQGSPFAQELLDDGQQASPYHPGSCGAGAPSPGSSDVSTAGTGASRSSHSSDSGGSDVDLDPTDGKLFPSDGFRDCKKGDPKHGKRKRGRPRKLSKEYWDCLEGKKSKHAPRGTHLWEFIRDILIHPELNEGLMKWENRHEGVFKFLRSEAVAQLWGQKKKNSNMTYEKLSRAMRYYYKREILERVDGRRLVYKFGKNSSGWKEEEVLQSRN
Method in brief: as §1

ELK1 = target: T4, ELK1 (Homo sapiens, UniProt P19419 1-428)
T4 sequence: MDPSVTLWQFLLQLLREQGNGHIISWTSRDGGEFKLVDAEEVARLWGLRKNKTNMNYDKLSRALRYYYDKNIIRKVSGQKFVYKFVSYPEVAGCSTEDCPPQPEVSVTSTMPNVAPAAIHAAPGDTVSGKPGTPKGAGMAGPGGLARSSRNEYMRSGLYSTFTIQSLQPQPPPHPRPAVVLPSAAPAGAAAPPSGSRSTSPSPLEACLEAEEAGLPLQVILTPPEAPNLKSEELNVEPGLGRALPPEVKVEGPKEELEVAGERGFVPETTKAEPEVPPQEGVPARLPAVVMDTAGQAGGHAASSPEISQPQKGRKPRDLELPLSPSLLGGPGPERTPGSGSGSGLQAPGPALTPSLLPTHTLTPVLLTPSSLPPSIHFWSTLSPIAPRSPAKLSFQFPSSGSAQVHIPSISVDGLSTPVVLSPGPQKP
Method in brief: as §1

ELF1 = ELF1 (Homo sapiens, UniProt P32519 1-619)
Method in brief: as §1

ELK3 = target: T5, ELK3 (Homo sapiens, UniProt P41970 1-407)
T5 sequence: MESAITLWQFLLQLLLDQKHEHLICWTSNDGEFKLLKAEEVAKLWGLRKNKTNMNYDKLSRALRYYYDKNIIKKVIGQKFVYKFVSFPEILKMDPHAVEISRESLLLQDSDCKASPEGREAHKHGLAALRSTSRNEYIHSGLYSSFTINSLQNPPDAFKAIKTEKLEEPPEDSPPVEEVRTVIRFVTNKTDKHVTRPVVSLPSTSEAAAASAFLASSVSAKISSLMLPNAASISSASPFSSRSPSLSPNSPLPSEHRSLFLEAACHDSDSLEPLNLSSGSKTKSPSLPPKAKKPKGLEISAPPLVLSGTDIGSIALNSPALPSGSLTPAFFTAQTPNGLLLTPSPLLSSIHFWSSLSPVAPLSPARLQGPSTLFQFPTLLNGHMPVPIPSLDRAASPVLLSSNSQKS
Method in brief: as §1

FEV = target: T6, FEV (Homo sapiens, UniProt Q99581 1-238)
T6 sequence: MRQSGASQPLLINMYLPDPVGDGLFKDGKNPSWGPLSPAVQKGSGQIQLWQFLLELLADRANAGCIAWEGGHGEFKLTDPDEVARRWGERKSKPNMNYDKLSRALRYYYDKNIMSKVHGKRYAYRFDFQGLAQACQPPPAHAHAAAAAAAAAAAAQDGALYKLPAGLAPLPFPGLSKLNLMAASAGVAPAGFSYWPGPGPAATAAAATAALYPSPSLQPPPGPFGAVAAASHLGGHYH
Method in brief: as §1

ETV3L = target: T7, ETV3L (Homo sapiens, UniProt Q6ZN32 1-361)
T7 sequence: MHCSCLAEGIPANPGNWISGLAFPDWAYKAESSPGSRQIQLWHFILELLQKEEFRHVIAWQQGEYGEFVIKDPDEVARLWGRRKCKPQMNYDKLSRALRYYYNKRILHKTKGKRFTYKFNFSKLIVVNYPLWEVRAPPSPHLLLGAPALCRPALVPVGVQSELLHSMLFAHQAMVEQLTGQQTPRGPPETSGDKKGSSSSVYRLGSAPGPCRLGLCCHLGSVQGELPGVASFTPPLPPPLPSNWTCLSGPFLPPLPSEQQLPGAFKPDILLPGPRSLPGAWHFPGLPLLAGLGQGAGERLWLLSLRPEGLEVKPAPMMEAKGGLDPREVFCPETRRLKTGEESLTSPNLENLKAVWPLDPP
Method in brief: as §1

ETV3 = target: T8, ETV3 (Homo sapiens, UniProt P41162-2 1-143)
T8 sequence: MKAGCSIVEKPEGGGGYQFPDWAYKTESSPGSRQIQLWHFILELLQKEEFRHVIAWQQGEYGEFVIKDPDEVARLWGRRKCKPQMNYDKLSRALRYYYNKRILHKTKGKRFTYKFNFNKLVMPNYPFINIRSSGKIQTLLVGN
Method in brief: as §1

ETV6 = ETV6 (Homo sapiens, UniProt P41212 1-452)
Method in brief: as §1

SPI1 = SPI1 (Homo sapiens, UniProt P17947 1-270)
Method in brief: as §1

SPIB = SPIB (Homo sapiens, UniProt Q01892 1-262)
Method in brief: as §1

ETV2 = target: T9, ETV2 (Homo sapiens, UniProt O00321 1-342)
T9 sequence: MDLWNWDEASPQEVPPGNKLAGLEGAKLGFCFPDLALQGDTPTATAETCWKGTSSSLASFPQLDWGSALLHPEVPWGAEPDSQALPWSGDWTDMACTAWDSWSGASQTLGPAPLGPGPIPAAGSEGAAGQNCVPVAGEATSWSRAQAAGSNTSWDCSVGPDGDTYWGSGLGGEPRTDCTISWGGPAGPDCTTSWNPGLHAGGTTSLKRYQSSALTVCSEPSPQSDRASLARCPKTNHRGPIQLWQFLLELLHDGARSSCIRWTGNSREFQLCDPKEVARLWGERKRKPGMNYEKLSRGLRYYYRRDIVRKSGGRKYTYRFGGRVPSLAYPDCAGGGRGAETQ
Method in brief: as §1

ERF = target: T10, ERF (Homo sapiens, UniProt P50548 1-548)
T10 sequence: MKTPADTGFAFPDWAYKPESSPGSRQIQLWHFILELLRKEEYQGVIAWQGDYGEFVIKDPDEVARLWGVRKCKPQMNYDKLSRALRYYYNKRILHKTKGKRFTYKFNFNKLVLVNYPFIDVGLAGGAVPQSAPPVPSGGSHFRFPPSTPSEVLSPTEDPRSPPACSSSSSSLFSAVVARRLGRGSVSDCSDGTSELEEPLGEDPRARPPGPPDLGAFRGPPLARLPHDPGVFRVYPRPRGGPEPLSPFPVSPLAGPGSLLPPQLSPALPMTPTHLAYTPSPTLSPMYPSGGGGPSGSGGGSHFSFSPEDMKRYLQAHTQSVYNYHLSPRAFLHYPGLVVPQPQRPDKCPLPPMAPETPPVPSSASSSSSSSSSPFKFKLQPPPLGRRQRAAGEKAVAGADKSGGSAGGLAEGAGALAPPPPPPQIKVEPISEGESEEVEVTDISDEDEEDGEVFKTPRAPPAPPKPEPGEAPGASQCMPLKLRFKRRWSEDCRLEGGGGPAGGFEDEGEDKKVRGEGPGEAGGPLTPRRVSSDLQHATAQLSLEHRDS
Method in brief: as §1

ELF1, sequence (P32519 whole entry): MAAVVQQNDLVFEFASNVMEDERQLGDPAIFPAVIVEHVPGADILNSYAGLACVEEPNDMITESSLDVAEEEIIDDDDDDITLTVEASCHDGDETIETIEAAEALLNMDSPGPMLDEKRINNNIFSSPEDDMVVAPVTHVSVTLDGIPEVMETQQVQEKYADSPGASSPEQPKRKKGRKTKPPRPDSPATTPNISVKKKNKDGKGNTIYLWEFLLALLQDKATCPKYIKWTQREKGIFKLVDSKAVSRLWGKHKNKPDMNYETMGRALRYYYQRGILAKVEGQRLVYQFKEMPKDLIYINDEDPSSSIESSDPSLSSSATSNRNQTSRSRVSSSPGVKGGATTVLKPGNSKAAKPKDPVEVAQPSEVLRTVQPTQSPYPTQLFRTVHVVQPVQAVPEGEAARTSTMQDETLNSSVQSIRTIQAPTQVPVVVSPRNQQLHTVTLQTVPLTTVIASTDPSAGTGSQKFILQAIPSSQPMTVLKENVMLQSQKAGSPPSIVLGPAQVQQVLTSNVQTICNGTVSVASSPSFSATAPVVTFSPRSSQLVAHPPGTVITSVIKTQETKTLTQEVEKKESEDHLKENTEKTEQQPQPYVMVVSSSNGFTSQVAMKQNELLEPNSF
SPIB, sequence (Q01892 whole entry): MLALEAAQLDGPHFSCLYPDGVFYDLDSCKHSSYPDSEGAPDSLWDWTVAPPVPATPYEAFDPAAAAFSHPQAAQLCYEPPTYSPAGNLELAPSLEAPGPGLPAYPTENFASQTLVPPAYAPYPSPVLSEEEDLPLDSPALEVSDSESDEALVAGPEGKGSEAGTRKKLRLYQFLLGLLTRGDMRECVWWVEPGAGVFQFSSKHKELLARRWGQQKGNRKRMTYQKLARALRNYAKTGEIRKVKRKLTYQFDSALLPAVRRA
ETV6, sequence (P41212 whole entry): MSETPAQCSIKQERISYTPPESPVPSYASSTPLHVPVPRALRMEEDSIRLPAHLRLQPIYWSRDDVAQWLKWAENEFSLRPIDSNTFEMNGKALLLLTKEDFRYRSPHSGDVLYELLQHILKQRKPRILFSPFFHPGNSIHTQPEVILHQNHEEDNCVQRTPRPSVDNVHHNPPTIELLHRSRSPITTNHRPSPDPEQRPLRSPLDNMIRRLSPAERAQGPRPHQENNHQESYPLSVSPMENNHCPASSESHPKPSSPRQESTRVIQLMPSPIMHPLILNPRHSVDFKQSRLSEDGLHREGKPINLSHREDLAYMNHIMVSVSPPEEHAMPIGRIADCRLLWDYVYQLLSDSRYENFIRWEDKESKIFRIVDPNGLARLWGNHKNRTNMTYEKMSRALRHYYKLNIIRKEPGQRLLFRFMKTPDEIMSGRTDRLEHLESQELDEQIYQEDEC

Sequence	binding signal (EHF)	binding signal (SPIC)	binding signal (ELF3)	binding signal (ELK1)	binding signal (ELF1)	binding signal (ELK3)	binding signal (FEV)	binding signal (ETV3L)	binding signal (ETV3)	binding signal (ETV6)	binding signal (SPI1)	binding signal (SPIB)	binding signal (ETV2)	binding signal (ERF)
AGATAC	1 fold enrichment (6-mer frequency, TF over GST control)	1.05 fold enrichment (6-mer frequency, TF over GST control)	1.01 fold enrichment (6-mer frequency, TF over GST control)											
GGTTAC		1.05 fold enrichment (6-mer frequency, TF over GST control)	1.07 fold enrichment (6-mer frequency, TF over GST control)	1.05 fold enrichment (6-mer frequency, TF over GST control)	1.01 fold enrichment (6-mer frequency, TF over GST control)	1.04 fold enrichment (6-mer frequency, TF over GST control)	1 fold enrichment (6-mer frequency, TF over GST control)	1.01 fold enrichment (6-mer frequency, TF over GST control)	1.01 fold enrichment (6-mer frequency, TF over GST control)	1.02 fold enrichment (6-mer frequency, TF over GST control)				
GGCGTT		1.08 fold enrichment (6-mer frequency, TF over GST control)	1.1 fold enrichment (6-mer frequency, TF over GST control)			1.02 fold enrichment (6-mer frequency, TF over GST control)	1.01 fold enrichment (6-mer frequency, TF over GST control)	1.09 fold enrichment (6-mer frequency, TF over GST control)			1.03 fold enrichment (6-mer frequency, TF over GST control)	1.05 fold enrichment (6-mer frequency, TF over GST control)	1.13 fold enrichment (6-mer frequency, TF over GST control)	1.01 fold enrichment (6-mer frequency, TF over GST control)
